eIF4H FP inh: inhibitors of RNA binding by human eIF4H. Q15056. eIF4H fluorescence polarization binding assay. inhibition, % at 35 µM. actives 0.94% (n = 290,000). AID 2012;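 also: calls also rest on retests at 20 µM and on dose response follow-up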
PABP FP inh: PABP-poly(A) binding inhibition. P11940. PABP-poly(A) RNA binding, fluorescence polarization. calls only at 35 µM. actives 1% (n = 290,000). AID 2014;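 also: calls also rest on retests at 20 µM and on dose response follow-up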
PHOSPHO1 inh: blocks human PHOSPHO1 phosphatase activity | recombinant PHOSPHO1, absorbance phosphatase assay | inhibition, % at 13.3 µM | actives 1.1% (n = 290,000); in the data active = inhibition above about 60%
Target sequence (Q8TCT1 whole entry, looked up): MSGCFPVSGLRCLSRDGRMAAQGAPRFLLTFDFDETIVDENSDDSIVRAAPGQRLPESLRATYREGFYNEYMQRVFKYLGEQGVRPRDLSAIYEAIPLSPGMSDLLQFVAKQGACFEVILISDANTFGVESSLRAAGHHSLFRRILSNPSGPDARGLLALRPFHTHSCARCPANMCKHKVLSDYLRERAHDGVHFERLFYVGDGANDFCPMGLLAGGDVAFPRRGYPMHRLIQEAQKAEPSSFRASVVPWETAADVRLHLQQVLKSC
HMGR II inh: blocks class II HMG-CoA reductase of Enterococcus faecalis | purified E. faecalis HMGR, NADPH absorbance 340 nm kinetic | inhibition, % at 10 µM | actives 0.41% (n = 190,000) | AID 1066;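 active = inhibition above a set limit, the median over all tested compounds plus 3 SD, cut at about 9.5% in these data; inconclusive = no clear call, values can overlap the other calls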;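 also: enzyme runs in reverse so mevalonate oxidation gives rising NADPH absorbance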
PABP1 MLLE inh: inhibitors of microRNA-mediated deadenylation, human PABP1 MLLE binding; GST-MLLE / FITC-PAM2 fluorescence polarization; inhibition, % at 20 µM; actives 0.36% (n = 360,000); AID 588489; in the data active = inhibition above about 35%, passing the limit was not always enough
A number is an active result; . = inactive; ? = inconclusive; / = no result shown; + = active, no number. This is a sample that favours compounds with a hit; in the whole collection about 2.4% have one here. Unless noted, no rule for the calls is given here.

SMILES | eIF4H FP inh | PABP FP inh | PHOSPHO1 inh | HMGR II inh | PABP1 MLLE inh
COc1ccc(NC(=O)C2Cc3c(-c4cccc(F)c4)ccnc3O2)cc1 (configuration not stated) | / | / | / | / | .
N#CCCN1CCN(C(=S)c2ccc(-c3ccc(Cl)c(Cl)c3)o2)CC1 | . | . | 67 | . | .
CCN(CC)c1cccc(OCC(=O)N(C)CCC#N)c1 | 60 | + | . | . | .
CC(Sc1nnc(-c2ccncc2)n1C)C(=O)Nc1nccs1 (configuration not stated) | . | . | . | / | .
Cc1ccc2nc3c(cc(C#N)c(=O)n3CCN3CCOCC3)c(=O)n2c1 | . | . | . | / | /
COc1ccc(N2CCN(c3nccs3)CC2)cc1 | . | . | . | / | .
CC(C)Cc1nnc(NC(=O)c2cc3c(s2)CCC3)s1 | 54 | . | . | / | .
COc1ccc(NS(=O)(=O)c2ccc(C)c(NC(=O)CN3C(=O)NC4(CCCC4)C3=O)c2)cc1 | / | / | / | / | .
O=C(O)C(=O)/C(=C\c1ccccc1)c1ccc2ccccc2n1 | . | . | . | . | .
O=C(O)c1ccc(COc2ccccc2C=C2C(=O)c3ccccc3C2=O)cc1 | . | + | . | . | .
COc1cc(/C=C/C(=O)Nc2nnc(CC(C)(C)C)s2)cc(OC)c1OC | . | . | . | . | 43.5
Oc1ccc(Cl)cc1-c1cc(-c2ccco2)[nH]n1 | . | . | . | . | .
COc1cccc(NC(=S)NNC(=O)c2ccccc2OC(F)F)c1 | . | . | . | . | .
COCC1CCN(C(=O)CCc2nnc(C3(c4ccc(Cl)cc4)CCC3)o2)CC1 | . | . | . | / | .
Cc1ccc(CCNC(=O)c2coc3nc4ccccc4nc23)cc1 | . | + | . | . | .
CCOC(=O)c1ccc(-c2ccc3c(c2)CCC3)nc1C | . | . | . | / | .
CCOc1ccc2nc3cc(N=Nc4ccc(N)nc4N)ccc3c(N)c2c1 | / | / | / | / | 82
CC(NC(=O)C(Cc1ccccc1)n1cccc1)c1ccccc1 (configuration not stated) | . | . | . | / | .
N/C(=N\C(=S)Nc1ccccc1)c1ccccc1 | . | . | . | / | .
C[N+]1=C2CCCCCN2C(O)(c2ccccc2)C1 (configuration not stated) | / | / | 86.0 | . | .
C[C@H]1CN([C@@H](C)CO)C(=O)CCCn2cc(nn2)CO[C@@H]1CN(C)C(=O)Nc1ccc2c(c1)OCO2 | / | / | / | / | .
O=C(NC(=S)Nc1ccccc1Br)c1ccco1 | . | . | . | / | 45
S=c1[nH]c2ccccc2n2c(=S)[nH]nc12 | . | . | . | / | 41.5
Nc1nn(S(=O)(=O)c2ccccc2)cc1-c1cccc([N+](=O)[O-])c1 | + | + | . | . | .
CCC(O)CNC(=O)CCc1nnc(C2(c3ccc(Cl)cc3)CCC2)o1 (configuration not stated) | . | . | 60 | . | .
SMILES | eIF4H FP inh | PABP FP inh | PHOSPHO1 inh | HMGR II inh | PABP1 MLLE inh
COCCN1C=C2C(=O)C(C)(OC(=O)CCC(=O)OC)C(=O)C=C2C=C1C1CC1 (configuration not stated) | . | . | . | / | .
C=CCc1cccc(/C=N/c2ncccc2O)c1O | 70 | + | . | . | .
Cc1cnc(C(=O)NCc2ccc(Cl)cc2Cl)cn1 | + | + | . | . | .
COc1ccc(C(=O)NNc2ccccc2)cc1OC | . | . | 77 | . | .
O=C(Nc1nnc(SCC(=O)N2CCOCC2)s1)c1ccccc1Cl | . | . | 66 | . | .
OC(CN1CCN(c2cccc(C(F)(F)F)c2)CC1)c1c[nH]c2ccccc12 (configuration not stated) | . | . | . | . | .
CCOC(=O)CSc1nc2c(c(=O)[nH]c(=O)n2C)n1C/C=C(/C)Cl | . | . | 81 | . | 37
CN(CC(=O)Nc1ccccc1C(F)(F)F)C(=O)c1cccc(-n2cccc2)c1 | / | / | / | / | .
CCOc1cc(/C=N/NC(=O)c2ccc(-c3csc(Nc4ccc(C)cc4)n3)cc2)ccc1OCC(=O)O | . | . | . | . | .
O=c1c(-c2cc3ccccc3o2)[n+]([O-])c2ccccc2n1OCc1ccccn1 | . | + | . | . | .
O=C(CCCCCNC(=S)Nc1ccc(Cl)cc1)C[N+](=O)[O-] | . | . | . | . | .
COC(=O)CCCC1=CC2=CC(=O)C(C)(OC(=O)c3cccs3)C(=O)C2=CN1c1ccc(OC)cc1 (configuration not stated) | . | + | . | / | .
CC(C)(C)OC(=O)C(Cc1ccc(OC(C)(C)C)cc1)NC(=O)CNC(=O)CNC(=O)OCc1ccccc1 (configuration not stated) | + | . | . | . | .
CCN(CC)c1ccc2nc3ccc(N)cc3[n+](-c3ccccc3)c2c1 | / | / | / | / | .
O=C1C(Nc2cccc(O)c2)=C(N2CCCCC2)C(=O)c2ccccc21 | . | . | . | . | 49.4
O=S(=O)(c1cnc(Cl)c(Cl)c1)N1CCN(c2ncccn2)CC1 | . | . | . | / | .
CC1(C)CC(=O)C(C(O)c2ccccc2)C(C)(C)N1 (configuration not stated) | . | . | . | / | .
COc1cc(S(=O)(=O)Nc2ccccc2C)ccc1NC(=O)c1ccncc1 | . | . | . | 16 | .
CC(OC(=O)Cn1cnc2c1c(=O)n(C)c(=O)n2C)C(=O)N(C)c1ccccc1 (configuration not stated) | / | / | / | / | .
COc1ccc2c(CCNC(=O)Nc3ccccc3)c[nH]c2c1 | . | . | 63 | . | .
O=C(CCS(=O)(=O)c1ccc(Br)cc1)N1CCCCCC1 | 94 | . | . | / | .
COCc1c(C(=O)N/N=C/c2ccc(C)o2)nnn1-c1nonc1N | . | . | . | / | .
Cc1ccc(C(=O)O)cc1NC(=S)NC(=O)c1ccc(-c2ccc(Cl)cc2)o1 | . | . | . | / | 51
CN(C)S(=O)(=O)c1ccc(C(=O)Nc2ccn(C)n2)cc1 | . | . | . | / | .
CCC(CC)C(=O)N(C)c1c(C)nc2c(OCC(=O)C(C)(C)C)cccn12 | / | / | / | / | .
SMILES | eIF4H FP inh | PABP FP inh | PHOSPHO1 inh | HMGR II inh | PABP1 MLLE inh
COc1ccc(S(=O)(=O)N2CCOCC2)cc1NC(=O)CSc1n[nH]c(C(C)C)n1 | . | . | 63 | . | .
Cc1ccccc1S(=O)(=O)NC(=O)C1(C)CCN1C(=O)COc1ccc(Cl)cc1 (configuration not stated) | / | / | / | / | .
N#CC1=C(N)OC2=C(CN(Cc3ccccc3)C/C2=C\c2cccnc2)C1c1cccnc1 (configuration not stated) | . | . | . | . | .
Cc1ccc(NC(=O)CN2CC(C)SC2=NC2CCCCC2)cc1 (configuration not stated) | . | . | 73.7 | . | .
CCOc1cc2c(cc1O)C(=NOC)CC1C2CCC2(C)C(O)CCC12 (configuration not stated) | / | / | / | / | .
C=CCOc1ccc(Br)cc1CNC(C)(C)C | . | . | . | 21.6 | .
Cc1oc2cc3oc(=O)c(CCC(=O)N4C[C@H]5C[C@@H](C4)c4cccc(=O)n4C5)c(C)c3cc2c1C | . | . | . | / | .
CCc1ccc(CN2CCCC(C(=O)Nc3ccc(-c4cscn4)cc3)C2)o1 (configuration not stated) | . | . | . | / | .

Assay outcomes (PubChem BioAssay)
